Assay [1] is described as follows: NCI Yeast Anticancer Drug Screen. Data for the rad50 strain (AID 155).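 Further: 0% = growth of vehicle-only cultures of the same strain.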 The following applies: S. cerevisiae rad50 strain growth inhibition; at 50.0 µM; stronger effect = higher value. The procedure, abridged:
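A DNA repair-deficient yeast mutant serves as the test organism; compound-induced growth inhibition is calculated against vehicle-treated cells.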

The nature of assay [2]: NCI Yeast Anticancer Drug Screen. Data for the mec2-1 strain (AID 157). The following applies: S. cerevisiae mec2-1 strain, at 50.0 µM, stronger effect = higher value. An outline of the steps:
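Strain: mec2-1 (DNA repair/cell cycle alteration). Compound exposure, then growth measured; inhibition expressed relative to vehicle.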

Assay [3] can be described thus: NCI Yeast Anticancer Drug Screen. Data for the sgs1 mgt1 strain (AID 161).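 Further: 0% = growth of cultures given vehicle only.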 The following applies: S. cerevisiae sgs1 mgt1 strain, at 50.0 µM, stronger effect = higher value. An outline of the steps:
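Mutant yeast exposed to compound; growth scored against vehicle-only wells.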

Assay [4] in a line: NCI Yeast Anticancer Drug Screen. Data for the cln2 rad14 strain (AID 165).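 Further: 0% = growth equal to vehicle treated cultures.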 The conditions noted are these: S. cerevisiae cln2 rad14 strain, at 50.0 µM, stronger effect = higher value. An outline of the steps:
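Compounds are applied to the cln2 rad14 yeast strain, and growth is then compared with that of vehicle-treated cultures to give inhibition.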

Assay [5] in a line: NCI Yeast Anticancer Drug Screen. Data for the bub3 strain (AID 167). The following applies: S. cerevisiae bub3 mutant strain, at 50.0 µM, stronger effect = higher value. The procedure, abridged:
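Inhibition values come from growth of compound-treated mutant yeast normalised to vehicle-treated controls.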

A short description of assay [6]: NCI Yeast Anticancer Drug Screen. Data for the mlh1 rad18 strain (AID 175). The following applies: S. cerevisiae mlh1 rad18 strain growth inhibition; at 50.0 µM; stronger effect = higher value. The procedure, abridged:
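Read-out is yeast growth inhibition, calculated against vehicle-only controls. The compound was applied to a strain engineered with DNA damage repair alterations.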

The panel holds about 79,000 compounds, 15% with a hit somewhere; the sample as a whole holds those more often. Values without a mark were called inactive. Active and inactive are the calls of the source. No stated cut-off is given here; in the data, active means growth inhibition above about 70%; inactive means the rest.

With `Cc1c(Cl)cccc1NC(=O)c1c(Cl)c(Cl)c(Cl)c(Cl)c1C(=O)O`, the growth inhibition in assay [1] was 7.15%; in assay [2], -1.35%; in assay [3], 8.6%; in assay [4], -31.7%; in assay [5] it was 0.85%; in assay [6] it was 14.1%.
Turning to `C/C=C/C(=O)Nc1cc(Cl)ccc1C`, the growth inhibition in assay [1] was -1.25%; in assay [2] it was -8.1%; in assay [3], -4.95%; in assay [4], -52.1%; in assay [5], 9.4%; in assay [6], 5.55%.
With `C1CCC(C2CCCC[N-]2)[N-]C1.[Cl][Cu][Cl]` (centres undefined), the growth inhibition in assay [1] was 7.35%; in assay [2] it was 10.3%; in assay [3], 9.85%; in assay [4], 9.6%; in assay [5], -4.85%; in assay [6] it was 13.7%.
Turning to `C=CC(O)CCCCCC` (centres undefined), the growth inhibition in assay [1] was -4.9%; in assay [2] it was -27.8%; in assay [3], -22.4%; in assay [4] it was -5.1%; in assay [5], -10.2%; in assay [6], -20.7%.
As to `C=Cc1ccc(C[n+]2cccc(C(N)=O)c2)cc1`, the growth inhibition in assay [1] was -15.2%; in assay [2] it was -17%; in assay [3] it was -2.95%; in assay [4], -1.75%; in assay [5] it was 17.2%; in assay [6], -35.9%.
Turning to `Brc1cncc(Br)c1`, the growth inhibition in assay [1] is 31.9%; in assay [2], -9.35%; in assay [3] it was -13.3%; in assay [4], -2.1%; in assay [5], -12.2%; in assay [6], 1.4%.
With `Cc1ccc(S(=O)(=O)OC[C@H]2CC=CC[C@@H]2COS(=O)(=O)c2ccc(C)cc2)cc1`, the growth inhibition in assay [1] was -18.6%; in assay [2], 31.6%; in assay [3], 0.6%; in assay [4], -29.6%; in assay [5], 3.2%; in assay [6], -6.1%.
For `Clc1ccccc1OCc1cnc[nH]1`, the growth inhibition in assay [1] was -4.05%; in assay [2], -23.7%; in assay [3], -14.9%; in assay [4] it was 6.2%; in assay [5], -9.85%; in assay [6] it was -8.7%.
`COc1ccc(Cl)cc1NC(=O)Nc1cc(C)ccc1Cl`: the growth inhibition in assay [1] was -8.35%; in assay [2] it was 25.8%; in assay [3], 27.4%; in assay [4], -25.2%; in assay [5], 28.8%; in assay [6], 9.9%.
Turning to `O=C(COc1ccc(Cl)c(Cl)c1)NCc1cccc([N+](=O)[O-])c1`, the growth inhibition in assay [1] was 4.9%; in assay [2] it was -15.8%; in assay [3], -8.4%; in assay [4] it was 2.2%; in assay [5], 14.9%; in assay [6], 34%.
As for `CCOC(=O)CCC(NC(=O)c1ccc(N(C)C=O)cc1)C(=O)OCC` (centres undefined), the growth inhibition was 10.9% in assay [1]; -6.8% in assay [2]; -0.55% in assay [3]; -6.8% in assay [4]; 6.45% in assay [5]; 12.3% in assay [6].
In the case of `C/C(=N/C(=O)NN)c1ccc(Cl)cc1`, the growth inhibition is 34.2% in assay [1]; -7.9% in assay [2]; 42.9% in assay [3]; 2.35% in assay [4]; 37.2% in assay [5]; 31.9% in assay [6].
For `O=C1C=CC(=O)C1`, the growth inhibition is 16% in assay [1]; -7.95% in assay [2]; 3.15% in assay [3]; -0.3% in assay [4]; 5.65% in assay [5]; -3.75% in assay [6].
In the case of `CCCCN(CCCC)CCC(O)c1cc(-c2ccc(Cl)c(Cl)c2)nc2c(Cl)cc(Cl)cc12` (centres undefined), the growth inhibition in assay [1] is 96.4% (active); in assay [2], 95.5% (active); in assay [3] it was 6.85%; in assay [4], 97.2% (active); in assay [5] it was 90.3% (active); in assay [6], 74.8% (active).
Take `CSC(SC)[P+](c1ccccc1)(c1ccccc1)c1ccccc1`: the growth inhibition is 94.1% (active) in assay [1]; 93.9% (active) in assay [2]; 90.7% (active) in assay [3]; 93.5% (active) in assay [4]; 91.2% (active) in assay [5]; 93.5% (active) in assay [6].
`Cc1cc2cc3c(C)cc(=O)oc3c(C)c2o1`: the growth inhibition in assay [1] was -35.1%; in assay [2], -37.1%; in assay [3], -28.4%; in assay [4], -8.35%; in assay [5] it was -10.5%; in assay [6], -17.6%.
As for `Cc1cccc(C)c1NC(=O)/C(Cc1nc2ccc([N+](=O)[O-])cc2[nH]c1=O)=N\NC(N)=O`, the growth inhibition in assay [1] is 55.4%; in assay [2] it was 50.6%; in assay [3], 30.9%; in assay [4], 8.85%; in assay [5], 66.5%; in assay [6] it was 41.4%.
As for `COC(=O)c1nc(N)nc(C(=O)OC)c1C(=O)c1cccnc1`, the growth inhibition in assay [1] was -15.2%; in assay [2], -17.8%; in assay [3], -0.35%; in assay [4], -15.3%; in assay [5], -4.7%; in assay [6] it was 10.1%.
`COc1ccc2c(c1)C(=O)OCCC2`: the growth inhibition is 25.4% in assay [1]; 17.5% in assay [2]; -26.6% in assay [3]; 10.3% in assay [4]; -36.4% in assay [5]; -9.95% in assay [6].

(Values after PubChem BioAssay (NCI).)
